Source: PubChem BioAssay AID686964 (The Scripps Research Institute Molecular Screening Center, 2013)
Hit rate of the full screen: of about 370,000 compounds, about 1,100 (0.3%) were called active. The sample as a whole holds a higher share of actives than the screen did. A number with no mark means an inactive call. Cut-off read from the data, not from the text of the source: active = inhibition above about 13%; inactive = the rest.

target: Methyl-CpG-binding domain protein 2 (Homo sapiens) (UniProt Q9UBB5); test: MBD2-DBD methyl-oligonucleotide interaction blockers – biochemical, TR-FRET, DNA-binding domain, human, primary screen (AID 686964); conditions: MBD2 binding to methylated oligonucleotide, at 4.4 µM, stronger effect = higher value
Sequence (Q9UBB5 whole entry, looked up, the tested form may be a part): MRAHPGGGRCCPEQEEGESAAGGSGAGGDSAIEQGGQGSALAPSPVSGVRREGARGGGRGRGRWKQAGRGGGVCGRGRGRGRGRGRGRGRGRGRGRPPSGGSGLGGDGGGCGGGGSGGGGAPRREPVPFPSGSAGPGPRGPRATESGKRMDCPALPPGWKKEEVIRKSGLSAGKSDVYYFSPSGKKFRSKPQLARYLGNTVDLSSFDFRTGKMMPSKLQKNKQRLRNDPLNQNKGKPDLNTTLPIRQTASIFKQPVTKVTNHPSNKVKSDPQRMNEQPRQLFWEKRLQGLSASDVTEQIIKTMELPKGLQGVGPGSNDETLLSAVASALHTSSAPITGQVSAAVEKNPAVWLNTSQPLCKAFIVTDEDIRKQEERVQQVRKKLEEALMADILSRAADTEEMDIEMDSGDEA

SMILES | inhibition
Cc1ccccc1NC(=O)CN1C(=O)N/C(=C\c2cccn2-c2cccc(C(=O)O)c2)C1=O | 20.6% (active)
Cc1ccc(CN2CCNC(=O)C2CC(=O)NCc2csc(C(C)C)n2)cc1 (stereo not given) | 0.13%
CN(C(=O)COC(=O)c1cc(-c2ccco2)nc2ccccc12)C1CCS(=O)(=O)C1 (stereo not given) | 17.8% (active)
COC(=O)c1cccc(C(=O)N2CCCC(Nc3ccc4c(c3)OCCO4)C2)c1 (stereo not given) | 4.97%
CCOC(=O)c1c(C)[nH]c(C(=O)NCCN2CCOCC2)c1C | 4.74%
CC(OC(=O)c1ccc(S(=O)(=O)N2CCOCC2)cc1)c1ccccc1 (stereo not given) | 5.42%
COc1nc(Oc2ccc(=O)n(C)n2)nc(N(C)C)n1 | -3.73%
COC(=O)CC1CCc2cc(C)cc(C(CC(C)C)NC(=O)[C@H](CC(C)C)NC(=O)OCc3ccccc3)c2O1 (stereo not given in full) | 4.23%
CC(C)C(=O)N1CCC2(CC1)Oc1ccc(F)cc1C(=O)C21CC(c2ccccc2)=NO1 (stereo not given) | -4.91%
C=CC1=C(C(=O)O)N2C(=O)[C@@H](NC(=O)/C(=N/OCC(=O)O)c3csc(N)n3)[C@H]2SC1 | 73.1% (active)
Cc1ccc(CNC(=O)CC(NC(=O)c2ccccc2)c2ccccc2)cc1 (stereo not given) | -3.58%
C[C@H]1[C@H](c2ccccc2)Oc2cc(Br)ccc2S(=O)(=O)N1Cc1cccc(F)c1 | 8.37%
CC1CCCCC1NC(=O)c1cn(C)c2ccc(S(=O)(=O)N3CCOCC3)cc2c1=O (stereo not given) | 0.43%
CC(C)c1nc(CNC(=O)CC2C(=O)NCCN2Cc2cccc(F)c2F)cs1 (stereo not given) | 24.3% (active)
CC(C)(C)C1C/C(=C/c2ccco2)C(=O)/C(=C/c2ccco2)C1 (stereo not given) | 72% (active)
O=C(NCc1ccc(Cl)cc1)C1CCCN(c2nc3ccccc3o2)C1 (stereo not given) | -3.29%
Cc1c(NS(=O)(=O)c2cccc(C(=O)Nc3ccc(SC(F)F)cc3)c2)c(=O)n(-c2ccccc2)n1C | 7.59%
COC(=O)C1=C(C)N(Cc2ccccc2C(F)(F)F)C(=NCc2ccc(C(F)(F)F)cc2)NC1c1ccc(F)cc1 (stereo not given) | 2.2%
CCCSc1nc2sc3c(c2c(=O)n1-c1ccc(OC)cc1)CCN(C)C3 | -2%
COc1ccccc1C(=O)NCC(=O)OCC(=O)NNC(=O)c1ccc(Br)cc1 | -6.8%
COC(=O)CNc1nc(Cl)nc(N2CCC(C)CC2)n1 | 2.21%
O=C(Nc1cc(Cl)cc(Cl)c1)OCCN1CCCC12CCC(c1ccccc1)CC2 (stereo not given) | -4.82%
O=C(CNS(=O)(=O)c1ccccc1F)N1CCN(c2ccccn2)CC1 | -1.19%
CCOC(=O)[C@]12CCCC=C1N(CCCOC)C(=O)[C@@H]2CC(=O)N1CCOCC1 | -0.28%
O=C(NCCc1c[nH]c2ccccc12)OCc1cn(-c2c(F)cccc2F)nn1 | -6.28%
CNC(=O)C[C@H]1C(=O)N(c2ccc(OC)cc2)C[C@@H]1Cc1ccccc1 | 13.2% (active)
O=C(CNC(=O)OCc1ccccc1)NC1CCCCNC1=O (stereo not given) | 0.98%
CCOC(=O)N1CCN(C(=O)C[C@H]2C[C@@]3(C(=O)OC)C(=C[C@H](C4CCCC4)O[C@@H]3C)N(Cc3ccccc3)C2=O)CC1 | -8.2%
CCCC1CCC2(CCCN2CCOC(=O)NCc2ccccc2)CC1 (stereo not given) | 3.95%
O=C(CNC(=O)c1ccccc1)OC(C(=O)Nc1cc([N+](=O)[O-])ccc1F)c1ccccc1 (stereo not given) | 0.02%
